Screening data from PubChem BioAssay.
This is a sample that favours compounds with a hit; in the whole collection about 1.3% have one here.
MOR-DOR inv ag-1: inverse agonists of MOR-DOR heterodimerization, primary screen, cell-based, luminescence. Mu-type opioid receptor (Homo sapiens) + Delta-type opioid receptor (Homo sapiens), …. cell-based MOR-DOR heterodimer luminescence, inverse agonism. inhibition, % at 9.3 µM. 340,000 compounds, 0.21% hits; in the data active = inhibition above about 22%, passing the limit was not always enough;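 also: 0% = cells with DMSO and 100% = wells without cells with DMSO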
PvdQ inh: P. aeruginosa PvdQ acylase inhibitors, primary screen, biochemical, fluorescence, plate reader and imaging, single point. AID 488965, 2010. inhibition, % at 10 µM. purified PvdQ acylase. PvdQ acylase [Pseudomonas aeruginosa LESB58]. 340,000 compounds, 0.063% hits; in the data active = inhibition above about 30%, passing the limit was not always enough;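 also: 0% = vehicle neutral wells and 100% = reference inhibitor wells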
HTR5A inv ag: HTR5A inverse agonists in luminescence cell assay, primary screen, counter-screen for OPRM1-OPRD1 heterodimer inverse agonist project, full-deck HTS; HTR5A cell line, inverse agonism; inhibition, % at 9.3 µM; 340,000 compounds, 0.083% hits; in the data active = inhibition mostly above about 23%, no sharp cut-off; inactive = mostly below about 18%;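 also: 0% = cells with DMSO and 100% = no-cell wells with DMSO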
Target sequence (P47898 whole entry, looked up): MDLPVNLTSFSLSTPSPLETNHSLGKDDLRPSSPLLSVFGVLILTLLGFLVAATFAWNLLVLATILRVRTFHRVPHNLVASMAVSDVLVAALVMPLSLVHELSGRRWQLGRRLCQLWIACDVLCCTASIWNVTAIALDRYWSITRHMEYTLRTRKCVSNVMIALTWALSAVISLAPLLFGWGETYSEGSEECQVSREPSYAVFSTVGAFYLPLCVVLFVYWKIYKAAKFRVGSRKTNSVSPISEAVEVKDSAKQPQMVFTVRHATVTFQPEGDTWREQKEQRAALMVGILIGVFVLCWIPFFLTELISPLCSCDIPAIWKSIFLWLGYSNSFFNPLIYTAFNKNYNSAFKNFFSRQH
HTR5A ag ctr: HTR5A agonists in luminescence cell assay, primary screen, counter-screen for OPRM1-OPRD1 heterodimer agonist project, full-deck HTS; 340,000 compounds, 0.61% hits; cell-based; AID 504692, 2011; activation, % at 9.3 µM; 5-hydroxytryptamine receptor 5A (Homo sapiens), P47898; in the data active = activation mostly above about 9.5%, no sharp cut-off; inactive = mostly below about 7.6%;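 also: 0% = cells with vehicle only and 100% = reference agonist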
MOR-DOR ag: agonists of OPRM1-OPRD1 heterodimerization, primary screen, cell-based, luminescence; 340,000 compounds, 0.3% hits; AID 504326, 2011; Mu-type opioid receptor (Homo sapiens) + Delta-type opioid receptor (Homo sapiens), …; cells; activation, % at 9.3 µM; in the data active = activation above about 18%;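 also: 0% = vehicle-treated cells and 100% = reference agonist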
CR mimetic SO: reduction of superoxide in aged yeast, primary screen, HTS | superoxide response (% of plate mean), % at 10 µM | AID 2690, 2010 | 330,000 compounds, 0.18% hits | S. cerevisiae aged cells, superoxide DHE fluorescence; active compounds read low;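 active = superoxide response under a set limit, about three screen SD below normal, cut at about 65% in these data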;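 also: yeast aged for seven days with compound at 30 °C before DHE staining; 100% = average MFI of all compound-treated wells on the plate with controls excluded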
MOR-DOR inv ag-2: inverse agonists of MOR-DOR heterodimerization, counter-screen for HTR5A inverse agonist project, cell-based, luminescence. inhibition, % at 9.3 µM. U2OS counter-screen cells, complementation luminescence. AID 504912, 2011. 190 tested, under 10 active. shares compounds with HTR5A inv ag;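 also: 0% = cells with DMSO and 100% = wells without cells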
HTR5A inv confrm: HTR5A inverse agonists, retest of hits, confirmation, cell-based, luminescence; shares compounds with HTR5A inv ag; HTR5A-expressing cells, inverse agonism; inhibition, % at 9.3 µM; 190 tested, under 10 active;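 also: 0% = cells with DMSO and 100% = no cells with DMSO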
Starred values were filed as active, the others as inactive. Unless noted, no rule for the calls is given here.

N#CC1=C(N)Oc2c(ccc3cccnc23)C1c1ccccc1 (stereo unspecified) was read as MOR-DOR inv ag-1 14.3, PvdQ inh 5.1, HTR5A inv ag 33.1*, HTR5A ag ctr -12.1, MOR-DOR ag -2.7, CR mimetic SO 121.0, MOR-DOR inv ag-2 -6.9 and HTR5A inv confrm 4.6.
Screening NC(=O)COC(=O)c1ccc(S(=O)(=O)N2CCCCCC2)cc1 returned MOR-DOR inv ag-1 16.9, PvdQ inh -15.1, HTR5A inv ag 3.5, HTR5A ag ctr -1.4, MOR-DOR ag -3.5 and CR mimetic SO 91.4.
Screening O=C(COC(=O)/C=C/c1ccco1)NCc1ccco1 returned MOR-DOR inv ag-1 4.7, PvdQ inh -6.1, HTR5A inv ag 4.2, HTR5A ag ctr 0.2, MOR-DOR ag -0.9 and CR mimetic SO 125.7.
Screening Cc1ccc2ccc(C(Nc3cccc(C(F)(F)F)c3)c3cccnc3)c(O)c2n1 (stereo unspecified) returned MOR-DOR inv ag-1 -24.2, PvdQ inh -4.9, HTR5A inv ag 89.0*, HTR5A ag ctr -32.1, MOR-DOR ag 4.4, CR mimetic SO 83.5, MOR-DOR inv ag-2 -10.9 and HTR5A inv confrm -13.2.
For COCCn1c(SCC(=O)NNC(=O)c2cc(Cl)ccc2OC)nnc1-c1ccncc1 the results were MOR-DOR inv ag-1 5.8, PvdQ inh -4.5, HTR5A inv ag 43.4*, HTR5A ag ctr -17.6, MOR-DOR ag -1.4, CR mimetic SO 99.0, MOR-DOR inv ag-2 -24.1 and HTR5A inv confrm -153.6.
`O=C(CN1CCN(c2ccccn2)CC1)Nc1ccc2ccccc2c1` gave MOR-DOR inv ag-1 -5.5, PvdQ inh -12.5, HTR5A inv ag 3.5, HTR5A ag ctr -1.4, MOR-DOR ag 1.3 and CR mimetic SO 95.1.
Screening CCOC(=O)CNS(=O)(=O)c1ccc(S(=O)(=O)N2CCCC2)cc1 returned MOR-DOR inv ag-1 -7.8, PvdQ inh -11.0, HTR5A inv ag 0.5, HTR5A ag ctr -0.2, MOR-DOR ag 1.3 and CR mimetic SO 89.5.
Cc1ccccc1SCC(=O)OCC(=O)NCc1ccccc1 was read as MOR-DOR inv ag-1 11.1, PvdQ inh -7.0, HTR5A inv ag 4.1, HTR5A ag ctr -1.0, MOR-DOR ag -2.1 and CR mimetic SO 106.3.
For Cc1ccc2nc(-c3cccc(N)c3)oc2c1 the results were MOR-DOR inv ag-1 3.8, PvdQ inh 3.7, HTR5A inv ag 6.4, HTR5A ag ctr -0.3, MOR-DOR ag -0.6 and CR mimetic SO 91.2.
For CCN1c2ccccc2S(=O)(=O)c2ccccc21 the results were MOR-DOR inv ag-1 17.1, PvdQ inh -9.3, HTR5A inv ag 34.2*, HTR5A ag ctr -9.5, MOR-DOR ag -3.8, CR mimetic SO 100.5, MOR-DOR inv ag-2 2.1 and HTR5A inv confrm -4.8.
Screening C=CCn1c(Cc2cccc3ccccc23)n[nH]c1=S returned MOR-DOR inv ag-1 -4.0, PvdQ inh 5.2, HTR5A inv ag 28.2*, HTR5A ag ctr -8.1, MOR-DOR ag 0.8, CR mimetic SO 89.7, MOR-DOR inv ag-2 2.4 and HTR5A inv confrm 2.1.
Screening Cc1ccc(-c2cccc(NC(=O)C3C(C(=O)O)[C@@H]4C=C[C@H]3C4)c2)o1 (stereo partly specified) returned MOR-DOR inv ag-1 6.8, PvdQ inh -9.5, HTR5A inv ag 6.1, HTR5A ag ctr -2.4, MOR-DOR ag -1.2 and CR mimetic SO 97.0.
For Cn1c(N=Nc2ccc(N3CCOCC3)cc2)[n+](C)c2ccccc21 the results were MOR-DOR inv ag-1 14.3, PvdQ inh -2.0, HTR5A inv ag 36.6*, HTR5A ag ctr -14.2, MOR-DOR ag -3.0, MOR-DOR inv ag-2 -75.6 and HTR5A inv confrm -36.1.
